Assay results taken from PubChem BioAssay (Tox21).
Records with an inconclusive call do not appear. Where a call stands in place of a potency, no number is given. Unmarked numbers belong to inactive results. The source made the active and inactive calls. The call rests on the fitted dose curve; in most records, active means well fitted curve in the direction sought with a large enough effect in the repeat runs; inconclusive means weak or mixed curves; inactive means no such curve, though single readings can be large; an effect the other way counts as inactive or inconclusive.

Key:
[1] = qHTS RealTime-Glo MT Cell Viability Assay in HepG2 cells - 40 hour (AID 1224870); further: nearly all actives have a fitted effect of over 50% in size
How it was run: (§1)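 HepG2 cells (600/well) mixed with RealTime-Glo MT reagent, settled 5 h at 37 C/5% CO2 before compound addition. Nonlytic NanoLuc luminescence from viable-cell prosubstrate reduction read repeatedly during 40 h treatment at 37 C.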

[2] = A CellTox Green Cytotoxicity Assay to monitor cytotoxicity in HEK293 cells - 40 hour (AID 1224871); further: nearly all actives have a fitted effect of over 45% in size
How it was run: (§2)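 HEK293 cells premixed with CellTox Green dye were seeded at 600 cells/well and left 5 h at 37 C/5% CO2 before pin transfer of 23 nL compound in DMSO. Fluorescence from dye bound to dead-cell DNA was read during 40 h treatment.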

[3] = qHTS RealTime-Glo MT Cell Viability Assay in HEK293 cells - 16 hour (AID 1224872); further: top concentration of the series differs between compounds; nearly all actives have a fitted effect of over 50% in size
How it was run: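 Nonlytic real-time viability readout: viable cells convert prosubstrate to NanoLuc substrate, giving luminescence proportional to live cell number. HEK293, 600 cells/well, compound added after 5 h, continuous culture at 37 C.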

[4] = qHTS RealTime-Glo MT Cell Viability Assay in HepG2 cells - 8 hour (AID 1224873); further: nearly all actives have a fitted effect of over 55% in size
How it was run: as §1

[5] = qHTS RealTime-Glo MT Cell Viability Assay in HEK293 cells - 40 hour (AID 1224874); conditions: RealTime-Glo luminescence; max response: active compounds read low; further: nearly all actives have a fitted effect of over 50% in size
How it was run: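 HEK293 cells mixed with RealTime-Glo reagents (NanoLuc plus cell-permeant prosubstrate) at 600 cells/well, preincubated 5 h at 37 C/5% CO2, then given 23 nL compound in DMSO. Nonlytic luminescence from viable cells was read at 0, 8, 16, 24, 32 and 40 h.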

[6] = A CellTox Green Cytotoxicity Assay to monitor cytotoxicity in HEK293 cells - 24 hour (AID 1224875); further: series mostly up to about 77 µM; nearly all actives have a fitted effect of over 45% in size
How it was run: as §2

[7] = A CellTox Green Cytotoxicity Assay to monitor cytotoxicity in HepG2 cells - 16 hour (AID 1224876); further: nearly all actives have a fitted effect of over 45% in size
How it was run: (§3)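 HepG2 cells were seeded together with the CellTox Green dye at 600 cells/well, left 5 h at 37 C/5% CO2, then given compounds in DMSO. Fluorescence from dye bound to dead-cell DNA was read repeatedly over 40 h of treatment at 37 C.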

[8] = qHTS RealTime-Glo MT Cell Viability Assay in HepG2 cells - 32 hour (AID 1224877); further: nearly all actives have a fitted effect of over 55% in size
How it was run: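 Luminescence read-out: viable HepG2 cells reduce a prosubstrate to a NanoLuc substrate, giving a signal proportional to live cell number. Reads taken at 0, 8, 16, 24, 32 and 40 h of compound exposure at 37 C.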

[9] = A CellTox Green Cytotoxicity Assay to monitor cytotoxicity in HepG2 cells - 24 hour (AID 1224878); further: nearly all actives have a fitted effect of over 45% in size
How it was run: as §3

[10] = A CellTox Green Cytotoxicity Assay to monitor cytotoxicity in HepG2 cells - 40 hour (AID 1224879); further: nearly all actives have a fitted effect of over 40% in size; further: potency means the concentration at half of the fitted maximal effect
How it was run: as §3

Structure (SMILES)	Potency [1]	Potency [2]	Potency [3]	outcome [4]	max response [5]	Potency [6]	Potency [7]	Potency [8]	Potency [9]	Potency [10]	activity change, negative = cytotoxic [1]	cytotoxicity increase [2]	activity change, negative = cytotoxicity [3]	viability change, negative = cytotoxic [4]	activity change [6]	cytotoxicity increase [7]	activity change, negative = cytotoxic [8]	cytotoxicity [9]	cytotoxicity increase [10]
CN(CC1(C)CCCO1)S(=O)(=O)c1ccc(Cl)c(S(N)(=O)=O)c1 (stereo not given)	inactive	inactive	inactive	inactive	2.08%	inactive	inactive	inactive	inactive	inactive									
CN(CCCN1c2ccccc2CCc2ccccc21)CC(=O)c1ccc(Cl)cc1	inactive	inactive	inactive	inactive	-24.7%	inactive	inactive	inactive	inactive	21.3 µM (active)									
O=C(O)c1cccc(Cl)c1Cl	inactive	inactive	inactive	inactive	-7.63%	inactive	inactive	inactive	inactive	inactive									
CC(C)=CCCC(C)CCOC=O (stereo not given)	inactive	inactive	inactive	inactive	13.4%	inactive	inactive	inactive	inactive	inactive									
NC(=O)Cc1cccc(C(=O)c2ccccc2)c1N	inactive	inactive	inactive	inactive	-24.1%	inactive	inactive	inactive	inactive	inactive									
CCc1cc(Cl)c(OC)c(C(=O)NC[C@@H]2CCCN2CC)c1O	inactive	inactive	inactive	inactive	-13.1%	inactive	inactive	inactive	inactive	inactive									
CCCCC(CC)COC(=O)COc1cc(Cl)c(Cl)cc1Cl (stereo not given)	inactive	inactive	inactive	inactive	-3.13%	inactive	inactive	inactive	inactive	inactive									
Cc1ccc([N+](=O)[O-])cc1Cl	inactive	inactive	inactive	inactive	0.878%	inactive	inactive	inactive	inactive	inactive									
CC(C)C[C@H](NC(=O)OCC1c2ccccc2-c2ccccc21)C(=O)O	inactive	inactive	inactive	inactive	-12.9%	inactive	inactive	inactive	inactive	inactive									
C[C@@H]1CN(c2c(F)c(N)c3c(=O)c(C(=O)O)cn(C4CC4)c3c2F)C[C@H](C)N1					-0.345%						-0.442% [at 15.8 µM]	6.32% [at 15.8 µM]	-1.59% [at 15.8 µM]	0.974% [at 15.8 µM]	0.48% [at 15.8 µM, active compounds read high]	-2.88% [at 15.8 µM]	1.06% [at 15.8 µM]	-3.54% [at 15.8 µM]	-1.78% [at 15.8 µM]
Cc1c[nH]c(=S)[nH]c1=O	inactive	inactive	inactive	inactive	22.1%	inactive	inactive	inactive	inactive	inactive									
CCOC(=O)C(Br)c1ccccc1 (stereo not given)	inactive	inactive	inactive	inactive	15.2%	inactive	inactive	inactive	inactive	inactive									
Oc1ccccc1C=NCc1ccccc1	inactive	inactive	inactive	inactive	1.18%	inactive	inactive	inactive	inactive	inactive									
Cc1cn([C@@H]2O[C@H](CO)[C@@H](O)[C@@H]2F)c(=O)[nH]c1=O	inactive	inactive	inactive	inactive	-1.92%	inactive	inactive	inactive	inactive	inactive									
CC(C)Nc1nc(N)nc(Cl)n1	inactive	inactive	inactive	inactive	10.6%	inactive	inactive	inactive	inactive	inactive									
Cc1cccc(C)c1NC(=O)CN1CCCCCC1	inactive	inactive	inactive	inactive	5.59%	inactive	inactive	inactive	inactive	inactive									
CC(CNC1CCCCC1)OC(=O)c1ccccc1 (stereo not given)	inactive	inactive	inactive	inactive	-9.26%	inactive	inactive	inactive	inactive	inactive									
CC(Oc1c(Cl)cccc1Cl)C1=NCCN1 (stereo not given)	inactive	inactive	inactive	inactive	-8.42%	inactive	inactive	inactive	inactive	inactive									
CCOC(=O)C1CC(=O)C(=C(O)C2CC2)C(=O)C1 (stereo not given)	inactive	inactive	inactive	inactive	0.979%	inactive	inactive	inactive	inactive	inactive									
CN1C(=O)CC(c2ccccc2)C1=O (stereo not given)	inactive	inactive	inactive	inactive	11.9%	inactive	inactive	inactive	inactive	inactive									
O=S(=O)(O)C(F)(F)F	inactive	inactive	inactive	inactive	7.92%	inactive	inactive	inactive	inactive	inactive									
